PubChem BioAssay AID651658 (Broad Institute, 2012)
The whole screen tested about 340,000 compounds, of which about 5,100 (1.5%) were called active.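 The calls were made as follows: active = mean Tm shift, scaled 0 neutral to 100 positive control, at about 1.3% or above, every replicate too (limit read from the data); inconclusive = no clear call, values can overlap the other calls; inactive = the rest.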 Shown is part of a subset that was picked to be rich in actives.

The compounds below were run against Fibroblast growth factor 22 (Homo sapiens) (UniProt Q9HCT0) (assay: FGF22 ligand-induced thermal stabilization – biophysical, thermal shift, single point, FGF22 synaptogenesis inhibitor project, primary screen (AID 651658)). Conditions: recombinant FGF22 thermal shift, SYPRO orange fluorescence; at 9.99 µM; stronger effect = higher value; percent of sucrose octasulfate shift, DMSO zero.
Sequence of Fibroblast growth factor 22 (Homo sapiens) (Q9HCT0 whole entry, looked up): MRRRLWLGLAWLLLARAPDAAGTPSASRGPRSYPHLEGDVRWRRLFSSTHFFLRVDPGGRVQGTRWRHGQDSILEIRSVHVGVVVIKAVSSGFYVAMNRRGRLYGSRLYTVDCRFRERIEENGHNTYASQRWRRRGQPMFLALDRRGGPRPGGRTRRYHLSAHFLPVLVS

SMILES | activity (Tm shift, normalised)
O=C(/C=C/c1c(F)cccc1Cl)Nc1nn[nH]n1 | 43.2% (active)
COc1ccc(/C=N/NC(=O)c2ccccc2)cc1OS(=O)(=O)c1ccccc1 | 43% (active)
COc1ccc(NC(=O)N[C@@H]2CC[C@H](CC(=O)NC3CCC3)O[C@H]2CO)cc1 | -0.109% (inactive)
CC(C)CC(=O)Nc1ccc(Cc2ccncc2)cc1 | -0.02% (inactive)
COc1ccc2c3c(n(C)c2c1)[C@H](CO)N(Cc1ccccc1)CC31CN(C(=O)c2ccccc2F)C1 | -0.032% (inactive)
Cc1nnc(SC(C(=O)Nc2cc(Cl)cc(Cl)c2)c2ccccc2)[nH]c1=O (centres undefined) | 1.39% (active)
O=C(CCSc1ccccc1)N1CCN(c2ccccc2F)CC1 | 0.121% (inactive)
COc1cc(OC)cc(-c2nnc(N(C)C(=O)c3ccncc3)s2)c1 | -0.259% (inactive)
COC(=O)C[C@@H]1CC[C@H]2[C@H](COc3ccc(NC(=O)c4cccs4)cc3C(=O)N2C)O1 | -0.323% (inactive)
O=C(CC(F)(F)F)N1C[C@H]2[C@@H](c3ccccc31)[C@H](CO)N2C(=O)Cc1ccccc1 | -0.096% (inactive)
CCN(CC(=O)Nc1ccc(Cl)c(S(=O)(=O)N(C)C)c1)Cc1nc2ccccc2c(=O)[nH]1 | 0.133% (inactive)
O=C(CNC1CCCCC1)NCC1(c2ccccc2)CCCC1 | 43% (active)
O=C(OCc1ccc(-c2ccccc2)cc1)c1cccc(O)c1 | -0.21% (inactive)
O=C(Nc1ccc(F)cc1)N1C[C@@H]2[C@H](c3ccccc31)[C@H](CO)N2Cc1ccccc1 | -0.206% (inactive)
C[C@H](CO)N1C[C@H](C)[C@H](CN(C)C(=O)Cc2ccccn2)Oc2ncc(-c3cncnc3)cc2C1=O | -0.28% (inactive)
O=C(CSc1nnc2ccccn12)c1ccccc1 | -0.056% (inactive)
O=C(Cc1ccccc1)N1CC2(C1)[C@H](c1ccccc1)[C@@H](CO)N2C(=O)c1cccnc1 | -0.085% (inactive)
COc1cc(C(=O)NCC2(c3ccccc3)CCCC2)ccc1OC(C)C | -0.207% (inactive)
O=C(Nc1ccccc1Cl)NC1(C(=O)N2CCOCC2)CCCCC1 | -0.339% (inactive)
C/C(=N\OC(=O)c1ccccc1)c1c(C)nc2cc(C)ccn12 | 44.6% (active)
O=C(c1cccnc1)N1CC2(C1)[C@@H](c1ccccc1)[C@H](CO)N2C(=O)C1CCC1 | -0.239% (inactive)
Cc1cc(C)n(S(=O)(=O)c2cccc([N+](=O)[O-])c2)n1 | -0.005% (inactive)
O=C(Nc1ccccc1)Nc1nnc(COc2ccccc2F)s1 | 0.184% (inactive)
COc1ccc2c3c([nH]c2c1)[C@@H](CO)N(C(=O)Nc1ccc(F)cc1)CC31CN(S(C)(=O)=O)C1 | -0.554% (inactive)
O=C(N[C@H]1C=C[C@@H](CC(=O)N2CCCCC2)O[C@@H]1CO)c1ccc2c(c1)OCO2 | -0.043% (inactive)

SMILES | activity (Tm shift, normalised)
C[C@@H]1CCCCO[C@@H](CN(C)S(=O)(=O)c2ccccc2)[C@H](C)CN([C@H](C)CO)C(=O)c2cc(NC(=O)Nc3ccc4c(c3)OCO4)ccc2O1 | -0.98% (inactive)
CCC(=O)N1C[C@@H](C)[C@@H](OC)CN(C)C(=O)c2ccc(NC(=O)c3ccccc3)cc2OC[C@H]1C | -0.17% (inactive)
O=C(CN1C(=O)S/C(=C\c2ccccc2Cl)C1=O)NC1C=CS(=O)(=O)C1 (centres undefined) | 43.2% (active)
COc1ccccc1C(=O)Nc1ccc(Nc2ccccc2)cc1 | -0.034% (inactive)
O=C(O)CCCCCCC(=O)NOCc1ccccc1 | -0.15% (inactive)
O=C(Nc1ccccc1F)N[C@H]1C=C[C@H](CC(=O)N2CCCCC2)O[C@H]1CO | 0.391% (inactive)
CO[C@H](CN(C)C(=O)c1cnccn1)[C@@H](C)CN([C@@H](C)CO)S(=O)(=O)c1ccc(C)cc1 | 0.044% (inactive)
C[C@H]1CN([C@@H](C)CO)C(=O)c2cc(-c3cccnc3)cnc2O[C@@H]1CN(C)C(=O)C1CC1 | 0.138% (inactive)
COc1ccccc1C(=O)Nn1cnnc1 | 0.115% (inactive)
CNC[C@@H]1Oc2ccc(NC(=O)C3CCCCC3)cc2CC(=O)N([C@@H](C)CO)C[C@H]1C | 0.125% (inactive)
CC(=O)N1[C@@H](CO)[C@@H](c2ccccc2)[C@@H]1CN(C)C(=O)CN1CCOCC1 | 0.044% (inactive)
Cc1ccc(CN2CCN(Cc3cn(C)nc3-c3ccccc3)CC2CCO)o1 (centres undefined) | -0.412% (inactive)
CCC(C)(C)NC(=O)C(c1ccc(OC)cc1)N(C(=O)CCC(=O)Nc1cc(C)on1)c1ccc(OC)cc1OC (centres undefined) | 0.006% (inactive)
CCNC(=O)C1(C)CCCN(C(=O)c2ccc3ccccc3n2)C1 (centres undefined) | -0.027% (inactive)
CCNC(=O)c1cc2c(c(-c3cccc(C4=CCCC4)c3)n1)[C@H](CCO)N([S@@](=O)C(C)(C)C)C2 | 0.297% (inactive)
Cc1ccc(CS(=O)(=O)CCC(=O)NCc2ccc(F)cc2)cc1 | -0.138% (inactive)
CCN(C(=O)CSc1nc2ccccc2n1CC)C1CCS(=O)(=O)C1 (centres undefined) | 0.234% (inactive)
C[C@@H]1CCCCO[C@H](CN(C)Cc2ccccc2)[C@@H](C)CN([C@H](C)CO)C(=O)c2cc(NC(=O)Cc3ccccc3)ccc2O1 | 0.467% (inactive)
O=C(CN1CCOCC1)N1CC(=O)N2[C@H](C1)[C@H](c1ccc(/C=C/c3ccccc3)cc1)[C@@H]2CO | -0.125% (inactive)
Cc1ccc(NC(=O)Cn2cnc3c(OCc4ccccc4)ncnc32)cc1C | 0.021% (inactive)
O=C(CSc1nnc(-c2ccncc2)o1)NCc1ccc(Cl)cc1 | 43.9% (active)
COC(=O)C1=C(C)N(C)C(=O)NC1c1ccc([N+](=O)[O-])o1 (centres undefined) | 43.8% (active)
O=C(C1CCCCC1)N1CC2(C1)[C@H](c1ccccc1)[C@@H](CO)N2Cc1cncnc1 | -0.162% (inactive)
O=C(CN1CCCCCC1)NCCN1C(=O)S/C(=C\c2ccccc2Cl)C1=O | 0.458% (inactive)
Cn1c(CCN2CCN(c3ccccn3)CC2)nc2cc(NS(=O)(=O)c3ccc(F)cc3)ccc21 | -0.195% (inactive)

SMILES | activity (Tm shift, normalised)
O=C(N[C@@H]1C=C[C@H](CC(=O)N2CCCCC2)O[C@H]1CO)c1cccc(F)c1 | 2.12% (active)
C[C@@H]1CN([C@H](C)CO)C(=O)c2cc(NC(=O)C3CCCCC3)ccc2O[C@H]1CN(C)C(=O)Nc1ccccc1 | -0.036% (inactive)
Cc1ccc(C)n1NC(=O)c1ccc([N+](=O)[O-])cc1 | 0.235% (inactive)
Cc1nn(-c2ccccc2)c(Cl)c1/C=C/C(=O)c1ccc(O)cc1 | -0.458% (inactive)
CC(CC(=O)O)CC(=O)NNC(=O)c1cccc(Br)c1 (centres undefined) | -0.089% (inactive)
CC(C)NC(=O)N1C[C@@H]2[C@H](c3ccccc31)[C@H](CO)N2C(=O)c1ccccn1 | 16.8% (active)
COc1cccc(S(=O)(=O)N2CCC3(CC2)CN[C@H](CO)c2c3c3ccc(OC)cc3n2C)c1 | 0.197% (inactive)
C[C@H]1CN([C@@H](C)CO)S(=O)(=O)c2ccc(Br)cc2O[C@H]1CN(C)Cc1ccccn1 | -0.079% (inactive)
COc1ccc(C(=O)CCc2ccccc2O)c(OC)c1 | -0.131% (inactive)
Cc1ccc(CNC(=O)Cc2cn(C)c3ccccc23)cc1 | -0.058% (inactive)
Cc1ccc(CN2CCN(/N=C/c3cccnc3)CC2)c(C)c1 | 0.311% (inactive)
O=C(CN(CC1CCCO1)C(=O)CNS(=O)(=O)c1ccc(Cl)cc1)NCc1ccccc1 (centres undefined) | -0.087% (inactive)
CC(=O)N(C)C[C@@H]1Oc2ncc(C#Cc3ccccn3)cc2C(=O)N([C@@H](C)CO)C[C@@H]1C | 0.165% (inactive)
O=C(Nc1ccc(F)cc1)C(=O)c1cn(CC(=O)N2CCOCC2)c2ccccc12 | -0.305% (inactive)
O=C(Nc1cccc(Cl)c1)c1cncn1-c1ccc(F)cc1 | 0.242% (inactive)
C[C@H](O)C#Cc1ccc2c(c1)O[C@H](CN(C)Cc1ccccn1)[C@H](C)CN([C@H](C)CO)S2(=O)=O | -0.169% (inactive)
COc1ccc(NC(=O)Nc2ccc3c(c2)C(=O)N([C@H](C)CO)C[C@@H](C)[C@H](CN(C)CC2CCCCC2)OCCCC[C@@H](C)O3)cc1 | -0.629% (inactive)
COc1ccc(Cl)cc1NC(=O)CN(C)C(=O)c1cc(-c2cccs2)nn1-c1ccccc1 | 0.161% (inactive)
COc1ccc2c3c(n(C)c2c1)[C@H](CO)N(C(=O)NC(C)C)CC31CN(CC2CCCCC2)C1 | -0.103% (inactive)
COc1ccccc1C1SCCN1C(=O)c1ccc([N+](=O)[O-])cc1 (centres undefined) | 43.3% (active)
Cc1ccc(OCCCC(=O)Nc2ccc(S(=O)(=O)Nc3cc(C)nc(C)n3)cc2)cc1 | -0.115% (inactive)
Cc1cc(C)cc(NC(=O)CSc2ccccc2)c1 | 43.4% (active)
C[C@H]1CCCCO[C@H](CN(C)S(C)(=O)=O)[C@@H](C)CN([C@@H](C)CO)C(=O)c2cc(NC(=O)C3CCCCC3)ccc2O1 | -0.096% (inactive)
COC(=O)C1=C(C(=O)OC)C(c2cc([N+](=O)[O-])ccc2O)c2sc(=O)[nH]c2S1 (centres undefined) | 43.5% (active)
